PMC4336329 (PLoS ONE, 2015)
Among all 310,000 compounds or so, about 14,000 (4.5%) showed an effect of 50% or more. The effect is printed as a negative number. The sample as a whole holds a higher share of strong results than the screen did.

What follows are molecules tested against human ether-à-go-go-related gene (hERG) potassium channel (human, UniProt Q12809) (assay: primary screen, population patch clamp on CHO cells stably expressing hERG; higher = less effect of the substance).
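Also: peak tail current of the secondary pulse compared with the same well before compound.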

Chain of human ether-à-go-go-related gene (hERG) potassium channel (Q12809 whole entry, looked up): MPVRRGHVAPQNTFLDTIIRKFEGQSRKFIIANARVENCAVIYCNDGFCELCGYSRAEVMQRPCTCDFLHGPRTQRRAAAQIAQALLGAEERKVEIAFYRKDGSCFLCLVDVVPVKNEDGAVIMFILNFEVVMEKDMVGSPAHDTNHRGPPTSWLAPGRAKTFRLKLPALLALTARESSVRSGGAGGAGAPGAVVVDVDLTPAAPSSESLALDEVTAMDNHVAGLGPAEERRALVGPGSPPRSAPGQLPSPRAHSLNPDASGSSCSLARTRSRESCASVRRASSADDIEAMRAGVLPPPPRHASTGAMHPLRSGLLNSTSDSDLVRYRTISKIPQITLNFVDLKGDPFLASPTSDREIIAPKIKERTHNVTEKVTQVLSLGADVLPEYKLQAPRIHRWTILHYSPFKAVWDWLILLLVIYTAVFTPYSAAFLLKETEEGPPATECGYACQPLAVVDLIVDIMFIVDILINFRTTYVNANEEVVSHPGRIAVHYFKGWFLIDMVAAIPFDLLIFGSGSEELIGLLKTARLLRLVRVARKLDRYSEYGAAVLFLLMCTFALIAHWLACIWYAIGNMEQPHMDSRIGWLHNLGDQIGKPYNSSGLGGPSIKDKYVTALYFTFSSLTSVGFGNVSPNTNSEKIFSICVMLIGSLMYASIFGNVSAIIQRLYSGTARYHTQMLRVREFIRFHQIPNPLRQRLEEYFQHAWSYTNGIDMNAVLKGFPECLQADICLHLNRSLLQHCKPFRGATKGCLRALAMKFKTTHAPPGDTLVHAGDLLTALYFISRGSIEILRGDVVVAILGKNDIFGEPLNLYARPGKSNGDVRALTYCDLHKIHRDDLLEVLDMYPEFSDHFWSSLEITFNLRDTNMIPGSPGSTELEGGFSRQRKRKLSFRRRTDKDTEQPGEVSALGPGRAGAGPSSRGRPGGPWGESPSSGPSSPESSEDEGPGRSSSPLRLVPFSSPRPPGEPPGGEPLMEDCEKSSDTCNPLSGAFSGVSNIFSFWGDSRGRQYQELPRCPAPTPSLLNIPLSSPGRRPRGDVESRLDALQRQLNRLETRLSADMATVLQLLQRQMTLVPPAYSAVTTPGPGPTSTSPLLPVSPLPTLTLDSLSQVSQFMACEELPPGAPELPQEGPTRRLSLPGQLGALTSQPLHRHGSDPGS

| Compound | hERG current change (%, negative = inhibition) at 10uM [%] |
| --- | --- |
| COc1ccc(CN2CCNCC2)c(OC)c1OC | 9.67 |
| COc1ccc2c(Cl)c(-c3nnc4n3CCCCC4)sc2c1 | -51.2 |
| CC(Sc1nc2ccccc2c(=O)n1Cc1ccco1)C(=O)c1ccccc1 (stereo not drawn) | -53.9 |
| COc1ccc(C(=O)N2CCN(CCCc3ccccc3)CC2)cc1OC.O=C(O)C(=O)O | -73.3 |
| CC(C)(C)C(=O)Nc1ccc(S(=O)(=O)N2CCCC2)cc1 | 4.25 |
| CCN1CCCC1CNCc1cccc(OC)c1OCc1ccccc1.Cl (stereo not drawn) | -26.9 |
| Cc1ccnc(NC(=O)c2cccc(S(=O)(=O)NCc3ccccc3)c2)c1 | -34.6 |
| CC(C)c1ccc(OCCCN2CCCC2)cc1 | -67.1 |
| COc1cccc(C(=O)NCCC(=O)NCc2cc(=O)n(C)c(=O)n2C)c1 | 13.9 |
| CC(C(O)c1ccc(O)cc1)N1CCC(Cc2ccccc2)CC1.O=C(O)C(O)C(O)C(=O)O (stereo not drawn) | -71.4 |
| COc1ccc(Cn2nnnc2C(c2cc3cc(C)cc(C)c3[nH]c2=O)N2CCOCC2)cc1 (stereo not drawn) | -58.2 |
| CC(CCc1ccc(O)cc1)NCCc1ccc(O)c(O)c1.Cl (stereo not drawn) | -13.9 |
| Cc1cc(C(=O)COc2ccccc2[N+](=O)[O-])c(C)n1-c1cccc(S(=O)(=O)N2CCOCC2)c1 | -9.82 |
| CCO[C@@H]1OC(C(=O)O)=C[C@H](C)[C@H]1CCCO | 20.7 |
| Cc1ccc(OC(C)C(=O)N2CC(=O)Nc3ccccc32)c(C)c1 (stereo not drawn) | 2.56 |
| CC(C)c1ccc(N=c2c([N+](=O)[O-])nn(-c3ccc4c(c3)OCCO4)n2O)cc1 | 1.98 |
| Cc1ccc(C(C(=O)NC2CCCCC2)N(C(=O)c2csnn2)C2CC2)o1 (stereo not drawn) | -57.6 |
| O=C(CCC(=O)N1CCOc2ccccc21)NCCc1ccccc1 | -6 |
| O=C(CN1C(=O)S/C(=C\C=C\c2ccccc2)C1=O)N1CCCCC1 | 10.8 |
| CCN1CCN(c2cc(C)c3cc(NC(=O)c4cccs4)ccc3n2)CC1 | -55.1 |
| CN(C)S(=O)(=O)Oc1ccsc1C(=O)Nc1ccc(Br)cc1 | -12.2 |
| C=CCNC(=O)CSc1n[nH]c(-c2cc(Cl)ccc2OC)n1 | 8.25 |

| Compound | hERG current change (%, negative = inhibition) at 10uM [%] |
| --- | --- |
| COc1ccc(NC(=O)/C(C#N)=C\c2cc(C)n(-c3ccc4c(c3)OCO4)c2C)cc1 | 3.77 |
| Cc1ccc(NC(=O)c2cccc(S(=O)(=O)N3CCCC3)c2)nc1 | -7.18 |
| O=C(O)CC(NC(=O)COc1ccccc1)c1cccc([N+](=O)[O-])c1 (stereo not drawn) | 18.8 |
| C/C(=N/NC(=O)c1ccn(C)n1)c1ccncc1 | 13.2 |
| COc1ccc(Cn2c(SCc3ccc(C)cc3)nc3cc(OC)c(OC)cc3c2=N)cc1Cl | 14.6 |
| O/N=C/C1=C(Cl)c2ccccc2CC1 | -4.9 |
| COc1ccc(Cl)cc1C(=O)CSc1nnnn1C1CCCCC1 | -4.88 |
| O=C(Nc1ccc(Cl)cc1)c1cccc(S(=O)(=O)Nc2ccccn2)c1 | -6.23 |
| O=C(CCNC(=O)c1ccc(Cl)cc1)NCC(c1ccco1)N1CCCCC1 (stereo not drawn) | -31 |
| CC(=O)c1ccc(N2CCN(CC(=O)NCc3ccccc3)CC2)cc1 | -44.3 |
| CC(=O)Nc1c([N+](=O)[O-])cc(C)c(Cl)c1[N+](=O)[O-] | 6.22 |
| O=C(Nc1ccc(C(F)(F)F)cc1)C1(c2ccccc2)CC1 | -15.2 |
| COC(=O)c1ccccc1NC(=O)NCc1ccc2c(c1)OCO2 | -11.4 |
| COc1ccc(C)cc1NC(=O)C1CCCN(S(=O)(=O)c2ccc3c(c2)CCCN3C(C)=O)C1 (stereo not drawn) | -2.38 |
| COc1ccc(C(=O)OCCN2CCN(C3=NS(=O)(=O)c4ccccc43)CC2)cc1OC | -32.9 |
| CC(C)(C)N1C(=O)Cc2c1nc(N)c1c(N)nc(N3CCCCC3CO)c(C#N)c21 (stereo not drawn) | -24.3 |
| CN(C)CCCNc1ccc(-c2n[nH]c(=O)c3ccccc23)cc1[N+](=O)[O-] | 1.1 |
| O=C(Nc1cccnc1)c1cc([N+](=O)[O-])ccc1Cl | -0.51 |
| O=C(c1cnccn1)N1CCN(C/C=C/c2ccccc2)CC1 | -16.6 |
| CC(C)(C)N(Cc1cc2ccccc2[nH]c1=O)C(=O)c1ccco1 | 8.21 |
| O=c1c2c3c(sc2[nH]c(=S)n1Cc1ccco1)CCC3 | 6.17 |
| CCC(C)(C)n1nnnc1C(C(C)C)N1CCC(C(N)=O)CC1 (stereo not drawn) | 10.4 |

| Compound | hERG current change (%, negative = inhibition) at 10uM [%] |
| --- | --- |
| CCC(=O)Nc1cccc(NC(=S)NC(=O)c2cccs2)c1 | 3.59 |
| COc1ccccc1NS(=O)(=O)c1ccc(Cl)cc1 | -19.5 |
| Cc1ccc(OCc2nc(C#N)c(N3CCN(Cc4ccccc4)CC3)o2)cc1 | -6.23 |
| O=C(N/N=C\c1ccc(CNS(=O)(=O)c2ccccc2)o1)C(=O)Nc1ccc(F)cc1 | -22.3 |
| CCOC(=O)C1=NN(c2ccc(F)cc2)C2=NC(C)=C(C(=O)OC)C(c3cccs3)N12 (stereo not drawn) | -2.17 |
| O=C(NC1CCCCC1)C(c1ccncc1)N(Cc1ccccc1)C(=O)c1ccc(-c2ccccc2)[nH]1 (stereo not drawn) | 4.6 |
| CCOC(=O)/C=c1\s/c(=C(\C#N)C(=O)NC)n(-c2ccccc2)c1=O | 10.6 |
| Cc1ccc(CSCC(=O)N(C)CC(=O)Nc2ccc(C)cc2)cc1 | -2.48 |
| CN1CCN(C2=C(NS(=O)(=O)c3ccccc3)C(=O)c3ccccc3C2=O)CC1 | 2.75 |
| COc1ccccc1CN(C)C(=O)C(c1ccccc1)c1ccccc1 | -2.32 |
| COC(=O)/C(=C/c1ccccc1)NC(=O)c1ccco1 | 4.23 |
| COc1ccc(Cl)cc1NC(=O)c1ocnc1C | 10.1 |
| CCC(C)N(CCNC(=O)CC1Oc2ccccc2NC1=O)C1CCCCC1 (stereo not drawn) | -57.7 |
| CN1CCN(c2ccc(S(=O)(=O)N3CCCCC3)cc2NC(=O)Cc2ccc(Cl)cc2)CC1 | -72 |
| O=C(Nc1cc(C(=O)N2CCCC2)ccc1N1CCCC1)c1ccccc1 | -75.6 |
| O=C(N/C(=C\c1ccco1)C(=O)N1CCCC1)c1ccccc1 | 1.23 |
| C=CCN(CC=C)CC(O)CN(c1cc([N+](=O)[O-])ccc1OC)S(=O)(=O)c1ccccc1 (stereo not drawn) | -10.7 |
| COc1ccccc1N1C(=O)c2ccc(C(=O)Nc3ccc(F)cc3)cc2C1=O | 1.07 |
| Cc1ncc(CN2CCN(Cc3ccccc3)C(CCO)C2)s1 (stereo not drawn) | 1.08 |
| C=CCn1c(SCC(=O)Nc2ccc3c(c2)OCO3)nnc1-c1ccccc1OC | -7.02 |
| O=C(NCc1ccccc1CN1CCCCC1)c1ccc(Cl)cc1N1CCCC1=O | -30.4 |
| O=C(Cc1ccc(F)cc1)Nc1c(C(=O)N2CCN(c3ncccn3)CC2)oc2ccccc12 | -56 |

| Compound | hERG current change (%, negative = inhibition) at 10uM [%] |
| --- | --- |
| Cc1cc(O)c2c(CN3CCN(Cc4ccccc4)CC3)cc(=O)oc2c1 | -13.1 |
| O=C(O)c1cncc(C#Cc2ccccc2)c1 | 1.39 |
| COc1ccc(C(CNC(=O)C2CC2)N(C)C)cc1 (stereo not drawn) | 1.52 |
| O=C(CN1CCN(c2ncc(C(F)(F)F)cc2Cl)CC1)Nc1ccc2c(c1)OCO2 | -37.7 |
| Cc1cc(=O)n2nc(N3CCC(C(=O)NCc4ccccc4)CC3)sc2n1 | -3.68 |
| CN1CCC(OC(=O)c2ccc(Cl)cc2Cl)CC1.Cl | -55.9 |
| COc1cc(OC)c(OC)cc1CN1CCN(c2ccccc2OC)CC1 | -31.1 |
| CC(=O)c1c(C)[nH]c(C(=O)COC(=O)CCCOc2ccccc2)c1C | 18.7 |
| Cc1ccc(NC(=O)CN(C)C(=O)C(C)OC(=O)CNC(=O)c2ccc(Cl)c([N+](=O)[O-])c2)cc1 (stereo not drawn) | -43 |
| CC(=O)N1N=C(c2cccc([N+](=O)[O-])c2)OC1c1ccc(Br)cc1 (stereo not drawn) | -7.59 |
| COc1ccc(C(=O)NC2CCN(CC(=O)NCc3ccccc3)CC2)cc1 | -24.4 |
| Cc1cccn2c(=O)c3cc(C(=O)NCCc4ccccc4)c(=N)n(CCCn4ccnc4)c3nc12 | -74.4 |
| Cc1cc(N(C)C)c(C#N)c(N2CCCCC2)n1 | -4.92 |
| CCCCOc1ccc(CN2CCN(CC)CC2)cc1 | -14.2 |
| O=C(CSc1nnc2c(Cl)cc(Cl)cn12)N1CCOCC1 | -6.52 |
| O=C(CCCN1C(=O)/C(=C\c2cccs2)SC1=S)Nc1cccc(C(=O)O)c1 | 9.57 |
| Cc1cc(=O)n2nc(N3CCC(C(=O)NCc4ccco4)CC3)sc2n1 | 17.9 |
| O=C(COC(=O)c1cc([N+](=O)[O-])ccc1N1CCOCC1)Nc1ccc(Cl)cc1 | -28.2 |
| O=C1C=C(c2ccccc2)C[C@@H](c2ccc3c(c2)OCO3)C1 | -4.15 |
| CC(C)N1CCC(N2CCN(CCCn3cccn3)CC2CCO)CC1 (stereo not drawn) | -28 |
| CCN1CCN(C(=O)c2cc3cc(Cl)ccc3[nH]2)CC1 | -59.8 |
